TRHR PAM: allosteric enhancers of human TRH receptor; P34981; TRHR cells, fluo-8 calcium fluorescence, EC20 TRH enhancement; enhancement, % at 2 µM; actives 0.66% (n = 360,000); in the data active = enhancement above about 30%; note: 0% is about no effect
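Enhancer read-out: after compound pinning and an initial kinetic agonist-mode read, an EC20 of TRH (10 nM final) was injected and fluo-8 calcium signal (Ex 480/Em 530) followed at 1 s/cycle for 100 cycles in TRHR-expressing cells.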
TRHR ag: activates the human TRH receptor | P34981 | TRHR cells, calcium flux fluo-8, FDSS agonist mode | activation, % at 2 µM | actives 0.18% (n = 360,000) | AID 493084; note: 0% is about no effect
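In this calcium-flux screen, cells bearing human TRHR are dye-loaded with fluo-8, baselined for 10 cycles, then exposed to library compounds; positive kinetic calcium responses during the agonist phase mark hits, with TRH as control.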
D1 antagonist: human D1 dopamine receptor antagonism; activity change, negative = inhibition, % at 10 µM; P21728; HEK293 TREx D1 cells, calcium flux, dopamine EC80; active compounds read low; actives 3.2% (n = 360,000); in the data active = activity change below about -30%; note: % is set by controls: 0 for no effect and ±100 for the full control effect
Target sequence (P21728 whole entry, looked up): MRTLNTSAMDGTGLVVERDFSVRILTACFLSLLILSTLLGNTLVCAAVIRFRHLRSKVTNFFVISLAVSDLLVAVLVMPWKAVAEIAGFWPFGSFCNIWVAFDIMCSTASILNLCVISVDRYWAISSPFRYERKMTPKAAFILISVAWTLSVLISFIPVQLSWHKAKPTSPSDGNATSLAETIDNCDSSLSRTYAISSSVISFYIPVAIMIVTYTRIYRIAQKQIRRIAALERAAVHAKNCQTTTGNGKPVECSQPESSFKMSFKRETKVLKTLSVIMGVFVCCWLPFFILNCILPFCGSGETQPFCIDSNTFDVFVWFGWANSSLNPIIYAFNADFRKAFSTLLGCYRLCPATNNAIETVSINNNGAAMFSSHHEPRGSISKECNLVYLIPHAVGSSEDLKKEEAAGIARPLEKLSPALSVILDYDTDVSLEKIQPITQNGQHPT
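Inducible Hek293 Trex D1 cells (tetracycline, overnight, 30 C). Calcium dye 30–90 min RT. Antagonist mode: EC80 dopamine added after 180 s compound read.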
D1 agonist: human D1 receptor agonism; P21728; AID 504660; HEK293 T-REx D1 cells, calcium flux, agonist mode; activation, % at 2 µM; actives 1% (n = 360,000); note: 0% is about no effect
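Inducible HEK293 T-REx D1 cells, force-coupled to calcium signalling, were plated at 4000 cells/well with tetracycline and held overnight at 30 C. After no-wash calcium dye loading, compound-evoked calcium rise over 180 s flagged agonists.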
USP1 inh: inhibitors of human USP1/UAF1 deubiquitinase | recombinant USP1/UAF1, Ub-Rhodamine cleavage fluorescence | Potency, µM (doses to about 57.1 µM), for inactives: at the highest dose activity change, negative = inhibition, hits mostly inhibitors | actives 0.23% (n = 390,000) | O94782; active = well fitted inhibition curve with a large enough effect; inconclusive = small, poorly fitted or top-dose-only effect; inactive = no such curve, though single readings can be large or run the other way; note: potency is the fitted concentration of half-maximal effect; % is set by controls: 0 for no effect and ±100 for the full control effect; nearly all actives have a fitted effect of over 60% in size
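1 nM enzyme complex + cpd, 15 min RT; start with Ub-Rho 150nM final; kinetic fluorescence ex 480/em 540, 6 reads q60 s. Buffer 50mM HEPES pH 7.8, 0.5mM EDTA, 0.1 mg/ml BSA, 1mM TCEP, 0.01% Tween-20.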
D1 potentiator: human D1 dopamine receptor positive modulation; HEK293 TREx D1 cells, calcium flux, dopamine EC20 potentiation; P21728; potentiation, % at 10 µM; actives 0.036% (n = 360,000); in the data active = potentiation above about 30%; note: 0% is about no effect
* hit, by the source's call; u = inconclusive; x = no result shown. The list is not random: actives were taken first. Their share in the collection is about 4.4%. Cut-off read from the data, not from the text of the source, unless noted: active = activation above about 30%; inactive = the rest.

SMILES	TRHR PAM	TRHR ag	D1 antagonist	D1 agonist	USP1 inh	D1 potentiator
O=c1c2ccccc2n(Cc2cccc(F)c2)c(=O)n1Cc1ccccc1Cl	-7	0	1	4	-22%	-1
CCCCn1c(C)cc2c(c1=O)C1O[C@](c3ccsc3)(Cc3ccccc31)O2	33*	0	5	2	x	4
CC(Oc1ccc(C(=O)c2ccccc2)cc1)C(=O)Nc1ccc(S(N)(=O)=O)cc1 (centres undefined)	10	5	-6	38*	-22%	-1
COc1ccc(NC(=O)[C@H]2O[C@@H]3OC(C)(C)O[C@@H]3[C@H]3OC(C)(C)O[C@H]32)c(OC)c1	-1	0	4	-4	u	0
COc1ccc(CN(C)C(=O)c2ccc(Cl)c(S(=O)(=O)NCc3cccnc3)c2)cc1F	-2	0	-47*	1	-20%	-4
Cc1c(Cl)cccc1NC(=O)c1ccc2c(c1)CCCN2S(C)(=O)=O	-2	-1	-4	2	-26%	2
O=C(Nc1cccc([N+](=O)[O-])c1)C1CCN(C(=O)Cc2ccccc2)CC1	-6	1	-30*	7	-6%	-3
Cc1cccc(C)c1NC(=O)CN(C)CC(=O)Nc1cc(Cl)ccc1C#N	34*	0	-4	6	-10%	7
CN(CC(=O)N1CCCCC1)S(=O)(=O)c1ccc(Cl)cc1	3	0	x	1	-19%	-7
COc1ccc([C@H]2CC(=O)C=C(c3ccccc3OC)C2)cc1OC	-7	0	-46*	1	-28%	-6
COc1cc(OCC(=O)NC(C)C)cc2c1C(=O)O[C@@H](C)CCCC(=O)CCCCC2	-4	0	0	0	-8%	-1
Cc1ccc(S(=O)(=O)N2CCOCC2)cc1NC(=O)c1cc([N+](=O)[O-])ccc1N1CCOCC1	-1	0	-69*	-2	-23%	0
CCSc1cc(N2CCCC2)nc(-c2cccc(C)c2)n1	31*	-1	5	16	-10%	6
COc1ccc(N2CC(C(=O)OCC(=O)Nc3cccc(C)c3)CC2=O)cc1 (centres undefined)	11	0	-31*	2	-16%	8
COc1ccc(CCC(=O)N2CCN(S(=O)(=O)c3cccc(Cl)c3)CC2)cc1	16	-1	-39*	-1	3%	-4
Cn1cc(SCC(=O)Nc2ccc3c(c2)OCO3)c2ccccc21	14	-1	-35*	10	-26%	x
Cc1cc(C)c(S(=O)(=O)N2CCN(C(=O)C3COc4ccccc4O3)CC2)c(C)c1 (centres undefined)	36*	0	-4	2	-18%	0
COc1ccc(CNC(=O)CCCc2cn(C)c3ccccc23)c(OC)c1	9	-1	8	-5	-14%	0
COc1ccc(-c2nc(SCC(=O)N3CCC(C)CC3)n[nH]2)cc1	-5	-1	2	-2	18%	0
O=C(NC1CCCc2ccccc21)c1cc(F)cc(F)c1 (centres undefined)	3	-1	-9	6	-22%	x
COCCNc1nc(NCc2cccc(Cl)c2)c2cnn(C)c2n1	-4	1	-6	5	-12%	0
O=C(Nc1nonc1-c1ccc(Cl)cc1)c1ccccc1F	5	-2	-1	1	-12%	2
Cc1ccc2nc(-c3ccc(Cl)c(NC(=O)COc4cccc(C)c4C)c3)oc2c1	2	-1	7	-1	-5%	-4
CCCCOc1ccc(C(=O)Nc2onc3c2CCCC3)cc1	3	1	2	5	u	-1
COc1ccccc1/C=C/CN1CCC(Oc2cc(C(=O)NC3CC3)ccc2OC)CC1	11	0	-73*	11	-16%	-5
CCN(CC)C(=O)c1sc(NC(=O)c2ccc3c(c2)OCO3)c(C#N)c1C	2	0	-2	2	0%	-4
Cc1cccnc1NC(=O)CCNS(=O)(=O)c1ccc2c(c1)c(=O)n(C)c(=O)n2C	35*	0	4	-3	-9%	-1
